Results on 24 molecules are retold here after PubChem BioAssay (EPA / NIEHS).

Assay [1] deals with Cellular tumor antigen p53 (Homo sapiens) (UniProt P04637). Briefly: TOX21_p53_BLA_p2_ratio: Tox21 HCT-116 p53 Agonism Beta-lactamase Assay, Ratio, Phase 2 (AID 2283592). Put shortly:
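DMSO-normalized, positive-direction endpoint derived from the 460 nm/530 nm FRET ratio in HCT116 p53 beta-lactamase reporter cells exposed 16 h at 37C and loaded with CCF4-AM for 2 h.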

Assay [2] is described as follows: TOX21_p53_BLA_p3_viability: Viability Assessment in the Tox21 HCT-116 p53 Agonism Beta-lactamase Assay, Phase 3 (AID 2283593).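 Also: cells exposed to compound for 16 h before reading.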 Put shortly:
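HCT116 cells, 4000/well, dosed 5 h after plating by pin transfer (217-fold dilution from DMSO stock) and incubated 16 h at 37C, 5% CO2. Viability read as ATP luminescence with CellTiter-Glo after 30 min at room temperature.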

In assay [3] the target is Cellular tumor antigen p53 (Homo sapiens) (UniProt P04637). Briefly: TOX21_p53_BLA_p3_ratio: Tox21 HCT-116 p53 Agonism Beta-lactamase Assay, Ratio, Phase 3 (AID 2283596). Put shortly:
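Cells were seeded at 4000/well, rested 5 h at 37C, then dosed with DMSO compound solutions (217-fold dilution) for 16 h. CCF4-AM substrate was loaded for 2 h at room temperature, and the 460/530 nm emission ratio was fitted for gain of signal versus DMSO.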

A short description of assay [4]: TOX21_p53_BLA_p4_viability: Viability Assessment in the Tox21 HCT-116 p53 Agonism Beta-lactamase Assay, Phase 4 (AID 2283597).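 Also: hits lower the luminescence signal meaning cytotoxicity.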 Summed up:
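In this multiplexed secondary endpoint, HCT116 cells (4000 per well, compound at 5 h, 16 h treatment) received CellTiter-Glo after the beta-lactamase read. Luminescence after 30 min RT reflects ATP, and falling signal marks cytotoxicity.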

Assay [5] has as its target Cellular tumor antigen p53 (Homo sapiens) (UniProt P04637). Briefly: TOX21_p53_BLA_p5_ratio: Tox21 HCT-116 p53 Agonism Beta-lactamase Assay, Ratio, Phase 5 (AID 2283599). Put shortly:
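HCT-116 p53-bla cells (4000/well) plated 5 h, dosed with compound (217-fold DMSO dilution) for 16 h at 37 C; CCF4-AM substrate 2 h at room temperature. Activity is the 460/530 nm emission ratio (405 nm excitation), fitted in gain-of-signal direction versus DMSO.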

Assay [6] can be described thus: TOX21_p53_BLA_p5_viability: Viability Assessment in the Tox21 HCT-116 p53 Agonism Beta-lactamase Assay, Phase 5 (AID 2283600). Put shortly: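 Here cell health was gauged by ATP levels in wells holding 4000 cells, each treated 16 h with DMSO-delivered compounds at 217-fold dilution; reduced luminescence marked toxicity.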
For assay [7], the target named is Cellular tumor antigen p53 (Homo sapiens) (UniProt P04637). Briefly: TOX21_p53_BLA_p4_ratio: Tox21 HCT-116 p53 Agonism Beta-lactamase Assay, Ratio, Phase 4 (AID 2283601). Summed up:
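HCT-116 p53 beta-lactamase reporter cells (4000/well) preincubated 5 h, then compound (217-fold dilution of DMSO stock) for 16 h at 37C. CCF4-AM substrate added 2 h at room temperature; 460/530 nm emission ratio fitted upward versus DMSO.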

Inconclusive results are not listed. Activity calls are given as the source filed them. The calls were made as follows: active = hit-call score of the fitted dose curve at least 0.9, where 1 is the maximum; inconclusive = response in the unintended direction; inactive = score below 0.9.

Cellular tumor antigen p53 (Homo sapiens), sequence (P04637 whole entry, looked up): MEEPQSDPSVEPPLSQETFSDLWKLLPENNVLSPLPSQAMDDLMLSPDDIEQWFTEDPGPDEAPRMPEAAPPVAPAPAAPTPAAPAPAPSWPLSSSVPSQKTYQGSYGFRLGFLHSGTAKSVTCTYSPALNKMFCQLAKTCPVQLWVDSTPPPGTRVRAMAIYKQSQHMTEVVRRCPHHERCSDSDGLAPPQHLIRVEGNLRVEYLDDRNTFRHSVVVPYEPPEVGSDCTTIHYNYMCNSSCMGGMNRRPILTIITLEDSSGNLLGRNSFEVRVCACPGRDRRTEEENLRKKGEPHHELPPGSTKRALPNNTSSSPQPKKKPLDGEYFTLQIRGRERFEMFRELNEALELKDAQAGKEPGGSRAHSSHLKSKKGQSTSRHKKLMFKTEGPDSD

As a reminder, the AC50 is the midpoint of the concentration-response curve, whichever way the signal moves. As to `Nc1ccn([C@@H]2O[C@H](CO)[C@@H](O)C2(F)F)c(=O)n1`, the AC50 in assay [1] was 176 nM (active); in assay [3] it was 181 nM (active); in assay [5], 260 nM (active); in assay [7], 188 nM (active). The outcome in assay [2], in assay [4] and in assay [6] was inactive.
On to `O=C(O)O`, for which the result in assay [1], in assay [2], in assay [3], in assay [4], in assay [5] and in assay [6] was inactive. Further, the outcome in assay [7] was inactive.
As for `O=C(O)Cc1ccc(-c2ccccc2)cc1`, the outcome in assay [1], in assay [2], in assay [3], in assay [4], in assay [5] and in assay [6] was inactive. Moreover, in assay [7], the result was inactive.
For the molecule `O=S(=O)(O)c1cc(I)c(O)c2ncccc12`, the result in assay [1], in assay [2], in assay [3], in assay [4], in assay [5] and in assay [6] was inactive. Besides, the outcome in assay [7] was inactive.
On to `Cc1ccc(C(=O)C(C)CN2CCCCC2)cc1` (stereo not drawn), for which the outcome in assay [1], in assay [2], in assay [3], in assay [4], in assay [5] and in assay [6] was inactive. Also, the result in assay [7] was inactive.
On to `CN[C@@H]1[C@@H](O[C@H]2O[C@H](CO)[C@@H](N)[C@H](O)[C@H]2O)O[C@H]2C[C@@H](N)[C@@H](O[C@H]3[C@H](O)[C@@H](O)[C@H](N)C[C@@H]3N)O[C@@H]2[C@@H]1O`, for which the outcome in assay [1], in assay [2], in assay [3], in assay [4], in assay [5] and in assay [6] was inactive. In addition, the outcome in assay [7] was inactive.
For `CCOC(=O)CS`, the outcome in assay [1], in assay [2], in assay [3], in assay [4], in assay [5] and in assay [6] was inactive. In assay [7], the result was inactive.
For the molecule `COC(=O)C1=C(C)NC(C)=C(C(=O)OC(C)(C)CN(C)CCC(c2ccccc2)c2ccccc2)C1c1cccc([N+](=O)[O-])c1` (stereo not drawn), the result in assay [1], in assay [2], in assay [3], in assay [4], in assay [5] and in assay [6] was inactive. The result in assay [7] was inactive.
Regarding `CC(C)COC(=O)c1ccc(O)cc1`, the result in assay [1], in assay [2], in assay [3], in assay [4], in assay [5] and in assay [6] was inactive. In addition, the result in assay [7] was inactive.
Take `Cc1c(N)nc(C(CC(N)=O)NCC(N)C(N)=O)nc1C(=O)NC(C(=O)NC(C)C(O)C(C)C(=O)NC(C(=O)NCCc1nc(-c2nc(C(=O)NCCCN[C@@H](C)c3ccccc3)cs2)cs1)C(C)O)C(O[C@@H]1O[C@@H](CO)[C@@H](O)[C@H](O)[C@@H]1O[C@H]1O[C@H](CO)[C@@H](O)[C@H](OC(N)=O)[C@@H]1O)c1cnc[nH]1` (stereo partly drawn): the AC50 was 286 nM (active) in assay [1], 301 nM (active) in assay [3], 430 nM (active) in assay [5] and 193 nM (active) in assay [7]. Also, the outcome in assay [2], in assay [4] and in assay [6] was inactive.
`O=C(O)c1nc(=O)[nH]c(=O)[nH]1`: the result in assay [1], in assay [2], in assay [3], in assay [4], in assay [5] and in assay [6] was inactive. Besides, the result in assay [7] was inactive.
`COc1ccc(-c2noc(CC(=O)O)c2-c2ccc(OC)cc2)cc1`: the outcome in assay [1], in assay [2], in assay [3], in assay [4], in assay [5] and in assay [6] was inactive. The result in assay [7] was inactive.
For `O=C(c1ccccc1)c1cccc(O)c1`, the outcome in assay [1], in assay [2], in assay [3], in assay [4], in assay [5] and in assay [6] was inactive. The outcome in assay [7] was inactive.
With `CC(C)(C)C(=O)OCOC(=O)[C@@H]1N2C(=O)[C@@H](N=CN3CCCCCC3)[C@H]2SC1(C)C`, the result in assay [1], in assay [2], in assay [3], in assay [4], in assay [5] and in assay [6] was inactive. In assay [7], the result was inactive.
For `CC1(CN2CCC(n3c(=O)[nH]c4ccccc43)CC2)OCc2ccccc2-n2cccc21` (stereo not drawn), the outcome in assay [1], in assay [2], in assay [3], in assay [5], in assay [6] and in assay [7] was inactive. Moreover, the AC50 in assay [4] was 33300 nM (active).
With `CCCCOC(=O)c1ccc(N)cc1`, the result in assay [1], in assay [2], in assay [3], in assay [4], in assay [5] and in assay [6] was inactive. In addition, the result in assay [7] was inactive.
With `Cc1c(C)c2c(c(C)c1O)CC[C@@](C)(CCC[C@H](C)CCC[C@H](C)CCCC(C)C)O2`, the result in assay [1], in assay [2], in assay [3], in assay [4], in assay [5] and in assay [6] was inactive. Moreover, the result in assay [7] was inactive.
On to `CC12CCC(CC1=O)C2(C)C` (stereo not drawn), for which the outcome in assay [1], in assay [2], in assay [3], in assay [4], in assay [5] and in assay [6] was inactive. In assay [7], the outcome was inactive.
Regarding `Cc1cc(S(=O)(=O)O)c(N)cc1Cl`, the result in assay [1], in assay [2], in assay [3], in assay [4], in assay [5] and in assay [6] was inactive. Further, the result in assay [7] was inactive.
In the case of `CC(=O)O[C@H]1C(=O)[C@@]2(C)[C@H]([C@H](OC(=O)c3ccccc3)[C@]3(O)C[C@H](OC(=O)[C@H](O)[C@@H](NC(=O)c4ccccc4)c4ccccc4)C(C)=C1C3(C)C)[C@]1(OC(C)=O)CO[C@@H]1C[C@@H]2O`, the AC50 in assay [1] was 179 nM (active); in assay [3], 8.26 nM (active); in assay [5] it was 4570 nM (active); in assay [7], 7.02 nM (active). In addition, the result in assay [2], in assay [4] and in assay [6] was inactive.
For `Cc1cn([C@H]2C[C@H](O)[C@@H](CO)O2)c(=O)[nH]c1=O`, the result in assay [1], in assay [2], in assay [3], in assay [4], in assay [5] and in assay [6] was inactive. Further, in assay [7], the outcome was inactive.
Regarding `O=C(NN=Cc1ccc([N+](=O)[O-])o1)c1ccc(O)cc1`, the results for the AC50 in assay [1], in assay [3] and in assay [5] were 10200 nM (active), 16200 nM (active) and 15500 nM (active), respectively. Moreover, the molecule was classed as inactive in assay [2], in assay [4], in assay [6] and in assay [7].
Take `C=C(C)C(=O)OCC(C)(C)COC(=O)C(=C)C`: the outcome in assay [1], in assay [2], in assay [3], in assay [4], in assay [5] and in assay [6] was inactive. In addition, the result in assay [7] was inactive.
On to `CCCN1CCCC[C@H]1C(=O)Nc1c(C)cccc1C`, for which the result in assay [1], in assay [2], in assay [3], in assay [4], in assay [5] and in assay [6] was inactive. Besides, in assay [7], the outcome was inactive.
